# Experimental data taken from PubChem BioAssay (NCATS).
# Inconclusive results are not listed. A call without a number means that no potency is given here. Active and inactive are the calls of the source. Calls follow the shape of the dose curve; as a rule, active = well fitted curve in the direction sought with a large enough effect; inconclusive = small, poorly fitted or top-dose-only effect, or another doubt; inactive = no such curve, though single readings can be large; an effect the other way counts as inactive or inconclusive.
# Columns and labels:
# WaGa = test: qHTS assay to identify novel small-molecules to repurpose for Merkel cell carcinoma treatment (AID 1296009); conditions: MCC and control cell lines, CellTiter-Glo viability, 72 h; series mostly up to 46 µM; also: nearly all actives have a fitted effect of over 60% in size
# Summary of the method: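 qHTS format: cells treated with library compounds in DMSO across 8 (NPC) or 11 (MIPE) concentrations. Readout after 72 hr at 37 degree celsius was CellTiter-Glo luminescence.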
# C33A = test: Primary qHTS to identify gynecologic anti-cancer compounds using libraries of approved drugs and bioactive compounds (AID 1345084); conditions: Gynecologic cancer cell panel viability, ATPlite luminescence, 48 h; series mostly up to 57.5 µM; also: nearly all actives have a fitted effect of over 55% in size
# Summary of the method: (§1)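 ATP-based viability (ATPlite), 1,000 cells/well, 16 h pre-incubation, 48 h compound at 37 C, 5% CO2, 15 min RT before read.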
# CAOV3 = test: as above; conditions: Gynecologic cancer cell panel viability, ATPlite luminescence, 48 h; series mostly up to 57.5 µM
# Summary of the method: as §1
# CASKI = test: as above; conditions: Gynecologic cancer cell panel viability, ATPlite luminescence, 48 h; series mostly up to 57.5 µM
# Summary of the method: as §1
# Es-2 = test: as above; conditions: Gynecologic cancer cell panel viability, ATPlite luminescence, 48 h; series mostly up to 57.5 µM
# Summary of the method: as §1
# HeLa = test: as above; conditions: Gynecologic cancer cell panel viability, ATPlite luminescence, 48 h; series mostly up to 57.5 µM
# Summary of the method: as §1
# JEG-3 = test: as above; conditions: Gynecologic cancer cell panel viability, ATPlite luminescence, 48 h; series mostly up to 57.5 µM
# Summary of the method: as §1
# OV90 = test: as above; conditions: Gynecologic cancer cell panel viability, ATPlite luminescence, 48 h; series mostly up to 57.5 µM
# Summary of the method: as §1
# PA-1 = test: as above; conditions: Gynecologic cancer cell panel viability, ATPlite luminescence, 48 h; series mostly up to 57.5 µM
# Summary of the method: as §1
# Hek293T = test: as above; conditions: Gynecologic cancer cell panel viability, ATPlite luminescence, 48 h, control line for the selectivity index; series mostly up to 57.5 µM
# Summary of the method: as §1
# Potency is read from the fitted curve at half-maximal effect.
SMILES,Potency (WaGa),Potency (C33A),Potency (CAOV3),Potency (CASKI),Potency (Es-2),Potency (HeLa),Potency (JEG-3),Potency (OV90),Potency (PA-1),Potency (Hek293T)
O=C(O)C(Cl)Cl,inactive,inactive,inactive,inactive,inactive,inactive,inactive,inactive,inactive,–
COC(=O)c1cncn1C(C)c1ccccc1 (centres undefined),inactive,inactive,–,inactive,inactive,inactive,inactive,inactive,inactive,inactive
O=C(Oc1ccc([N+](=O)[O-])cc1)N1CCN(Cc2cccc(Oc3ccccc3)c2)CC1,inactive,inactive,inactive,inactive,inactive,inactive,inactive,inactive,inactive,inactive
CCN(CC)C(=O)c1ccc(C2=CC3(CCNCC3)Oc3cccc(O)c32)cc1,inactive,inactive,–,inactive,inactive,inactive,inactive,inactive,inactive,inactive
O=C(O)CNC(=O)c1c(O)c2ccccc2n(Cc2ccccc2)c1=O,inactive,inactive,inactive,inactive,inactive,inactive,–,inactive,inactive,inactive
O=S(=O)(O)C(F)(F)C(F)(F)C(F)(F)C(F)(F)F,inactive,inactive,–,inactive,inactive,inactive,inactive,inactive,inactive,inactive
CC(N[C@H]1C[C@H]1c1ccccc1)c1ccc2c(c1)OCCO2 (some centres undefined),inactive,inactive,–,inactive,inactive,inactive,inactive,inactive,inactive,inactive
COCCOCCO,inactive,inactive,inactive,inactive,inactive,inactive,inactive,–,inactive,inactive
Fc1cc(Br)ccc1CBr,inactive,inactive,inactive,inactive,inactive,inactive,inactive,inactive,inactive,inactive
CCCCC(CC)COC(=O)c1ccccc1C(=O)OCC(CC)CCCC (centres undefined),inactive,inactive,–,inactive,inactive,inactive,inactive,–,inactive,inactive
CCCCCCCCCC(CC)c1ccc(S(=O)(=O)O)cc1 (centres undefined),inactive,inactive,–,inactive,–,inactive,inactive,–,inactive,inactive
CC(=O)[O][Hg][c]1ccccc1,0.473 µM (active),5.62 µM (active),3.55 µM (active),4.47 µM (active),6.31 µM (active),14.1 µM (active),5.01 µM (active),12.6 µM (active),3.16 µM (active),7.08 µM (active)
O=C1C(I)=CC(=C(c2cc(I)c(O)c(I)c2)c2ccccc2C(=O)O)C=C1I,inactive,inactive,–,inactive,inactive,inactive,inactive,inactive,inactive,inactive
Cc1[nH]nc2ccc(-c3cncc(OC[C@@H](N)Cc4c[nH]c5ccccc45)c3)cc12,0.833 µM (active),0.316 µM (active),–,2.82 µM (active),1.78 µM (active),0.891 µM (active),2.82 µM (active),5.62 µM (active),0.794 µM (active),0.631 µM (active)
O=C(O)COc1nc(Cl)c(Cl)cc1Cl,inactive,inactive,–,inactive,inactive,inactive,inactive,inactive,inactive,inactive
CC(=O)Nc1ccc(OC[C@](C)(O)C(=O)Nc2ccc([N+](=O)[O-])c(C(F)(F)F)c2)cc1,inactive,inactive,–,inactive,inactive,inactive,inactive,inactive,inactive,inactive
CC(C)N(CCNC(=O)CN1CCCC1=O)C(C)C,inactive,inactive,–,inactive,inactive,inactive,inactive,inactive,inactive,inactive
Cc1ccc(Cl)c(O)c1,inactive,inactive,–,inactive,inactive,inactive,inactive,inactive,inactive,inactive
CCCCCCCCc1ccc(O)cc1,43.7 µM (active),25.1 µM (active),–,inactive,inactive,inactive,inactive,inactive,–,inactive
O=C(Oc1ccc([N+](=O)[O-])cc1)N1CCC(C(O)(c2ccc3c(c2)OCO3)c2ccc3c(c2)OCO3)CC1,inactive,inactive,–,inactive,inactive,inactive,inactive,inactive,inactive,inactive
O=[N+]([O-])c1c(Cl)c(Cl)cc(Cl)c1Cl,inactive,inactive,inactive,inactive,inactive,inactive,inactive,inactive,inactive,inactive
O=C(O)COc1ccccc1,inactive,inactive,–,inactive,inactive,inactive,inactive,inactive,inactive,inactive
CCNC(=O)C[C@@H]1N=C(c2ccc(Cl)cc2)c2cc(OC)ccc2-n2c(C)nnc21,5.9 µM (active),inactive,–,inactive,–,–,–,–,0.891 µM (active),–
O=C(N[C@@H](COc1ccc2[nH]c(=O)[nH]c2c1)c1ccccc1)c1cccn(Cc2ccc(F)c(F)c2)c1=O,inactive,inactive,–,inactive,inactive,inactive,inactive,inactive,inactive,inactive
CCCCOC(=O)c1ccccc1C(=O)OCc1ccccc1,inactive,inactive,inactive,inactive,inactive,inactive,inactive,–,inactive,inactive

SMILES,Potency (WaGa),Potency (C33A),Potency (CAOV3),Potency (CASKI),Potency (Es-2),Potency (HeLa),Potency (JEG-3),Potency (OV90),Potency (PA-1),Potency (Hek293T)
O=[N+]([O-])c1ccc([As](=O)(O)O)cc1,inactive,inactive,–,inactive,inactive,inactive,inactive,inactive,–,inactive
CS(=O)(=O)c1ccc(C(=O)C2C(=O)CCCC2=O)c([N+](=O)[O-])c1,inactive,inactive,–,inactive,inactive,inactive,inactive,inactive,inactive,inactive
CCC(=O)O[C@@H]1C=C2CCC3C(CCC4(C)C3CC[C@@H]4OC(=O)CC)C2CC1 (some centres undefined),inactive,inactive,inactive,inactive,inactive,inactive,inactive,–,inactive,inactive
Cc1cc(O)ccc1Cl,inactive,inactive,inactive,inactive,inactive,inactive,inactive,–,inactive,inactive
CC(=O)N(C)c1cccc(-c2ccnc3c(C(=O)c4cccs4)cnn23)c1,inactive,inactive,–,inactive,inactive,inactive,inactive,inactive,inactive,inactive
O=c1[nH]c2ccc(Cl)cc2c(N[C@@H]2CN3CCC2CC3)c1-c1nc2ccccc2[nH]1,1.48 µM (active),inactive,–,10 µM (active),0.447 µM (active),3.16 µM (active),–,5.01 µM (active),2.24 µM (active),–
CCOCCOC(C)=O,inactive,inactive,–,inactive,inactive,inactive,inactive,inactive,–,–
O=C(NCC1CCOCC1)c1cnc(Nc2ccc(Cl)cc2Cl)nc1C(F)(F)F,inactive,inactive,–,inactive,inactive,inactive,inactive,inactive,inactive,inactive
Oc1ccc2c3c1O[C@H]1[C@@H](O)C=C[C@H]4[C@@H](C2)NCC[C@@]341,25 µM (active),inactive,–,inactive,inactive,inactive,inactive,inactive,inactive,inactive
COC(C)(C)CCCC(C)C/C=C/C(C)=C/C(=O)OC(C)C (centres undefined),inactive,inactive,–,inactive,inactive,inactive,inactive,inactive,inactive,inactive
CC(C)NCC(O)c1ccc([N+](=O)[O-])cc1 (centres undefined),inactive,inactive,–,inactive,inactive,inactive,inactive,inactive,inactive,inactive
O=C1C=CC[C@@H]2[C@H]3CCCN4CCC[C@@H](CN12)[C@@H]34,inactive,inactive,inactive,inactive,inactive,inactive,inactive,inactive,inactive,inactive
O=S(=O)(O)C(F)(F)C(F)(F)C(F)(F)C(F)(F)C(F)(F)C(F)(F)C(F)(F)C(F)(F)F,–,inactive,–,inactive,inactive,inactive,inactive,inactive,inactive,inactive
CC1(N2CCC(n3c([C@@H]4CCCNC4)nc4ccccc43)CC2)CCCCCCC1,–,–,–,–,22.4 µM (active),–,11.2 µM (active),12.6 µM (active),15.8 µM (active),–
O=[N+]([O-])c1c2ccccc2cc2ccccc12,–,inactive,inactive,inactive,inactive,–,inactive,inactive,inactive,inactive
O=[N+]([O-])c1cc([N+](=O)[O-])c2ccccc2c1,–,–,–,inactive,inactive,–,inactive,inactive,inactive,inactive
CC(C)(C)NC[C@H](O)c1ccc(O)cc1Cl,inactive,–,–,inactive,inactive,inactive,inactive,inactive,–,inactive
C=CCC1=C(C)C(OC(=O)C2C(C=C(C)C)C2(C)C)CC1=O (centres undefined),–,inactive,–,inactive,inactive,inactive,inactive,inactive,–,inactive
CC1(C)CC/C(=C/c2ccc(Cl)cc2)C1(O)Cn1cncn1 (centres undefined),–,inactive,inactive,inactive,inactive,inactive,inactive,–,inactive,inactive
Nc1ccc(Cl)cc1N,–,–,–,–,inactive,inactive,inactive,–,inactive,inactive
CCN1CCN(C(=O)Cc2ccc(Nc3ncc(F)c(Nc4ccc(C(=O)Nc5ccccc5Cl)cc4)n3)cc2)CC1,–,inactive,–,inactive,–,8.91 µM (active),inactive,inactive,25.1 µM (active),25.1 µM (active)
COc1ccc(N(C(=O)Oc2c(C)cccc2C)c2ccnc(Nc3ccc(N4CCN(C)CC4)cc3)n2)c(OC)c1,–,–,–,inactive,–,–,inactive,inactive,–,inactive
Cc1c(C(=O)Nc2cccc(C(F)(F)F)c2)cc(-c2ccccc2)n1CCCN1CCOCC1,–,inactive,inactive,–,inactive,inactive,inactive,inactive,inactive,inactive
CCNC(=O)CC1N=C(c2ccc(Cl)cc2)c2cc(OC)ccc2-n2c(C)nnc21 (centres undefined),–,inactive,–,inactive,inactive,inactive,inactive,inactive,inactive,inactive
